Measured values as given in PubChem BioAssay AID624417 (National Center for Advancing Translational Sciences (NCATS), 2012).
The whole screen tested about 410,000 compounds, of which about 6,400 (1.6%) were called active. A call without a number means that no potency is given here. Inconclusive results (about 20%) are left out. Calls come from the whole dose curve; as a rule, active = well fitted inhibition curve with a large enough effect; inconclusive = small, poorly fitted or top-dose-only effect; inactive = no such curve, though single readings can be large or run the other way. Only a selection was taken, and actives are over-represented in it overall.

Target: Glucagon-like peptide 1 receptor (Homo sapiens) (UniProt P43220)
Test: qHTS of GLP-1 Receptor Inverse Agonists (Inhibition Mode); note: nearly all actives have a fitted effect of over 55% in size
Settings: HEK293 GLP-1R CRE-luciferase, luminescence, 24 h, GLP-1R form is constitutively active; series mostly up to 38.3 µM
Summary of the method: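 Assay principle: reduced luminescence from a cAMP-responsive reporter in HEK293 cells co-expressing a constitutively active GLP-1R. Conditions: 24 hr compound incubation, 37 deg C, 5% CO2.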
Potency is the fitted concentration of half-maximal effect.

Chain of Glucagon-like peptide 1 receptor (Homo sapiens) (P43220 whole entry, looked up): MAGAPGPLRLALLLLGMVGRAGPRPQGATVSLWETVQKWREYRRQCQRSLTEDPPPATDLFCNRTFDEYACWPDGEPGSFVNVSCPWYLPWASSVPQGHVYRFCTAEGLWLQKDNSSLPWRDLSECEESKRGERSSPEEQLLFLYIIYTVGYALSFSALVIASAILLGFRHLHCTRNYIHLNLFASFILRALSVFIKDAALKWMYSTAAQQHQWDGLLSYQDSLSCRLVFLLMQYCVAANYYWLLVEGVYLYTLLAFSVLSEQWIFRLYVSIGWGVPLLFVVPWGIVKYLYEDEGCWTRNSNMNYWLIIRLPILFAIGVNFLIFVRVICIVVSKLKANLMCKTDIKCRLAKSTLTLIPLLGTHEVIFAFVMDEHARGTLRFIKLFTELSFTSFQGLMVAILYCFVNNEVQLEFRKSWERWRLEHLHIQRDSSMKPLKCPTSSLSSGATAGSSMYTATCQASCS

Compound	Potency	activity change, negative = inhibition
CN(C(=O)c1cccc(OC2CCN(S(=O)(=O)N(C)C)CC2)c1)C1CCOC1 (stereo not drawn)	inactive	
CCCCN1C(=O)C(CC(=O)NCc2cccs2)CC(C(=O)N2CCOCC2)=C1C (stereo not drawn)	inactive	
C[C@@H]1CN([C@H](C)CO)C(=O)c2cc(-c3ccc(F)cc3)cnc2O[C@H]1CN(C)C(=O)c1ccc(F)cc1	inactive	
CC(C)C1CCN(C(=O)C2CCC(=O)N(C3CCCCCC3)C2)CC1 (stereo not drawn)	inactive	
COc1ccc(N2CCN(C(=O)CCc3nc(-c4ccc(C)cc4)no3)CC2)cc1	inactive	
CC1CN(c2nc(Nc3ccccc3)nc(N)c2[N+](=O)[O-])CC(C)O1 (stereo not drawn)	inactive	
N#C/C(=C\c1ccc(-c2cccc([N+](=O)[O-])c2)o1)C(=O)NCCN1CCOCC1		31.2% [at 7.66 µM] (inactive)
COc1ccccc1N1CCC(N2CCN(CC(C)(C)C)C(CCO)C2)CC1 (stereo not drawn)	inactive	
COCCNc1ncnc2c1ncn2[C@H]1CN(Cc2ccc(OC)cc2)C[C@@H](CO)O1	inactive	
Cc1ccc(C(=O)Nc2ccc(C(=O)O)cc2)cc1S(=O)(=O)Nc1ccccc1	inactive	
CCCCN1C(=O)C(CC(=O)NCc2cccs2)CC(C(=O)N2CCCCCC2)=C1C (stereo not drawn)	inactive	
CCCC(=O)C1CCN(Cc2ccccc2)CC1	inactive	
COc1ccc(NC(=O)CN(C)C(=O)c2cc(C)oc2C)cc1	inactive	
COc1ccc(CNC(=O)CN2C(=O)c3ccccc3S2(=O)=O)cc1	inactive	
COCCCN1C(=O)C(CC(=O)NCc2cccs2)CC(C(=O)N2CCOCC2)=C1C (stereo not drawn)	inactive	
Cc1cc2nc(NC(=O)c3ccc(S(=O)(=O)N4CCOCC4)cc3)sc2cc1C	inactive	
CCN1CCN(CCCCOc2ccccc2F)CC1	inactive	
Cc1ccc(S(=O)(=O)N2C[C@H]3C(=O)C[C@@H](c4cccc5ccccc45)N(S(=O)(=O)c4ccc(C)cc4)[C@H]3C[C@H]2c2ccc(Cl)cc2)cc1	inactive	
N#C/C(=C(/O)COC(=O)COc1ccc(Cl)cc1)c1nc2ccccc2[nH]1	10 µM (active)	
CCCC(=O)NC(Nc1ccccc1OC)C(Cl)(Cl)Cl (stereo not drawn)	inactive	
CCc1noc(C)c1C(=O)Nc1nc2ccc(OC)cc2s1	inactive	
COc1ccc(-c2nc(CCNC(=O)c3ccc(Br)o3)cs2)cc1	inactive	
Cc1ccc2nc(CNC(=O)c3ccccc3)[nH]c2c1	inactive	
c1ccc2c(c1)nnn2-c1ccncc1	inactive	

Compound	Potency	activity change, negative = inhibition
CN(C(=O)CC(NC(=O)c1ccccc1)(c1ccccc1)c1ccccc1)c1ccccc1	12.6 µM (active)	
Cc1ccc(S(=O)(=O)N2C[C@@H](C)[C@]3(C2)[C@H](O)[C@H](OC(=O)NCc2ccccc2)C[C@H]2C(=O)N(c4ccccc4)C(=O)[C@H]23)cc1	inactive	
Cc1ccc(F)cc1NC(=O)CSCc1c(C)noc1C	inactive	
O=C(NNC(=O)C1CCC1)c1ccccc1	inactive	
Nc1nc2c(ncn2[C@@H]2O[C@H](CNCc3ccc(OCCCN4CCOCC4)cc3)[C@@H](O)[C@H]2O)c(=O)[nH]1	inactive	
O=C(CSc1ncn[nH]1)Nc1nc2c(F)c(F)c(F)cc2s1	inactive	
COC(=O)NC1(C(F)(F)F)NC(=O)N(C2CCCCC2)C1=O (stereo not drawn)	inactive	
C/C(=N/NC(=O)c1ccncc1)c1ccc2c(c1)OCO2	inactive	
Cc1ccccc1NC(=S)N(CCCN1CCOCC1)Cc1cccs1	inactive	
Cc1ccccc1OCC(=O)Nc1ccc2c(c1)ncn2C	inactive	
CCCNC(=O)C1(C)CCN(C(=O)c2ccc(F)cc2Cl)C1 (stereo not drawn)	inactive	
CCc1nc2ccc(C(=O)N(C)CCN(C)C)cn2c1N(CC)CCOC	inactive	
CCN(CC)C(=O)C1=C(C)N(Cc2ccc(OC)cc2)C(=O)C(CC(=O)NCc2ccco2)C1 (stereo not drawn)	inactive	
CC(C)N(C(=O)[C@H]1C[C@H](CC(=O)NC(C)(C)C)C(=O)N2CCc3c([nH]c4ccc(Cl)cc34)[C@]12C)C(C)C	11.2 µM (active)	
COc1ccc(C(=O)NC(=S)Nc2ccccc2N2CCN(S(C)(=O)=O)CC2)cc1OC	inactive	
Cc1ccc(C2(c3ccc(C)cc3)NC(=O)N(Cc3c(C)noc3C)C2=O)cc1	10 µM (active)	
CC(=O)N1CCC(C(=O)OCc2ccc(Cl)cc2)(c2ccccc2)CC1	10 µM (active)	
COc1ccccc1C(=O)NC(=S)NC12CC3CC(CC(C3)C1)C2	inactive	
Cc1cccc(NS(=O)(=O)c2ccc(C)c(C(=O)NCC(c3ccccc3)N(C)C)c2)c1 (stereo not drawn)	3.98 µM (active)	
CC(C)(C)OC(=O)Nc1ccc([C@@H](NC(=O)OC(C)(C)C)C(=O)OC(C)(C)C)cc1	inactive	
COc1ccc(C2OC(CCc3ccccc3)Cc3[nH]c(=S)[nH]c(=O)c32)cc1 (stereo not drawn)	10 µM (active)	
CCc1ccccc1NC(=S)N(CCN1CCCCCC1)Cc1ccco1	inactive	
CC(=O)Oc1cc2c(C(=O)NCCN3CCOCC3)c(C)oc2c2ccccc12	10 µM (active)	
CC1(Oc2ccc(Cl)cc2)CCN(Cc2csc3ccccc23)C1 (stereo not drawn)	inactive	
